High-throughput results as filed in PubChem.
Only some compounds are listed: those with a hit (about 11% of all), similar ones and a draw of the others.
Tau fibril FP = qHTS for Inhibitors of Tau Fibril Formation, Fluorescence Polarization; Potency, µM (titrated, usually from 57.7 µM), inactives show at the highest dose activity, negative = inhibition, actives largely listed as inhibitors; AID 1468, 2008; K18 P301L tau heparin fibrillization, Alexa594 FP, 6 h; hit rate 0.39% among 280,000; Microtubule-associated protein tau (Homo sapiens), P10636; note: potency is the fitted concentration of half-maximal effect; nearly all actives have a fitted effect of over 55% in size
Target sequence (P10636 561-689 P618L limits assumed): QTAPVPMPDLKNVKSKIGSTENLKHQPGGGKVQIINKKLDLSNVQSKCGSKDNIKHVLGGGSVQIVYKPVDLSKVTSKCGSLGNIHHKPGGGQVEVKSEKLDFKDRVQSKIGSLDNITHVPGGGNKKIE
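Quantitative HTS format: compounds meet 15 uM recombinant K18 P301L tau and Alexa 594-tau tracer in 100 mM sodium acetate pH 7; 20 uM heparin triggers fibrillization at 37 C over 6 hr; FP gives the signal.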
G9a block = qHTS Assay for Inhibitors of Histone Lysine Methyltransferase G9a | Histone-lysine N-methyltransferase EHMT2 (Homo sapiens), Q96KQ7 | G9a H3K9 monomethylation, AlphaScreen, 2 h | Potency, µM (series often up to 102 µM), for the others: top-dose activity, negative = inhibition, usual class: inhibitors | hit rate 8.8% among 350,000; note: potency is the fitted concentration of half-maximal effect; nearly all actives have a fitted effect of over 75% in size
Target sequence (Q96KQ7 913-1193 limits assumed): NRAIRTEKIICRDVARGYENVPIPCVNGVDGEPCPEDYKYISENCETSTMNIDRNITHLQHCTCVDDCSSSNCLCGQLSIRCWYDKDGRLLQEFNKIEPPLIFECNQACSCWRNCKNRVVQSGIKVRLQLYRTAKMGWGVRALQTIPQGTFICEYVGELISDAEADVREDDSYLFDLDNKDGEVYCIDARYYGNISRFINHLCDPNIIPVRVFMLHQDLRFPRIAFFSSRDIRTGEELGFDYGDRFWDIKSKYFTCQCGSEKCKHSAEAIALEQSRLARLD
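Signal arises when biotinylated H3K9 peptide, once monomethylated, bridges streptavidin donor and antibody-captured acceptor beads. Enzyme at 20 nM was preincubated 15 min with test compounds; peptide 500 nM and SAM 20 uM then reacted for 2 h.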
Tau ThT inhib = qHTS for Inhibitors of Tau Fibril Formation, Thioflavin T Binding. recombinant tau K18 P301L, heparin-induced fibrillization, ThT fluorescence. AID 1460, 2008. Potency, µM (top dose mostly 57.4 µM), for inactives: at the top dose activity, negative = inhibition, hits mostly inhibitors. Microtubule-associated protein tau (Homo sapiens), P10636. hit rate 2.1% among 270,000; note: potency is the fitted concentration of half-maximal effect; nearly all actives have a fitted effect of over 55% in size
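Recombinant human tau K18 fragment […] carrying P301L, 15 uM unlabeled plus 0.24 uM Alexa 594-labeled, was fibrillized with 20 uM heparin in 100 mM sodium acetate pH 7 for 6 hr at 37 C; 30 uM ThT fluorescence read after 1 hr.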
Tau fluor cs = Counterscreen qHTS for Inhibitors of Tau Fibril Formation, Fluorescence Polarization. tau K18 P301L Alexa594 fluorescence, heparin fibrillization. Potency, µM (titrated, usually from 57.7 µM), without a hit: at the top dose activity change, negative = decrease. hit rate 0.93% among 280,000; note: potency is the fitted concentration of half-maximal effect; nearly all actives have a fitted effect of over 55% in size
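Human tau K18 P301L (15 uM unlabeled, 0.24 uM Alexa 594-labeled) in 100 mM sodium acetate pH 7 with 20 uM heparin, 6 hr at 37 C. ThT 30 uM added, 1 hr ambient; Alexa 594 FP and total fluorescence read at 555/632 nm.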
Sfp inh = qHTS Assay for Inhibitors of Bacillus subtilis Sfp phosphopantetheinyl transferase (PPTase) | hit rate 3.5% among 310,000 | 4'-phosphopantetheinyl transferase ffp (Bacillus subtilis), Q9F4F7 | Biochemical Sfp PPTase activity, qHTS | Potency, µM, for inactives: largest response in the series, negative = inhibition, most hits filed as inhibitors;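 note: the enzyme is Sfp with the accession as filed and its product quenches rhodamine fluorescence; potency is the fitted concentration of half-maximal effect; 0% = enzyme reaction without inhibitor and -100% = no enzyme wells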
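Fluorescence-quenching assay: 15 nM Sfp-PPTase preincubated 15 min at room temperature with compound, then 5 uM rhodamine-CoA and 12.5 uM BHQ-2-labelled YbbR peptide added. Fluorescence (ex 525/em 598 nm) read at start and after 30 min; difference gives rate.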
FBPA coupling cs = qHTS Assay for Inhibitors of Fructose-1,6-bisphosphate Aldolase from Giardia Lamblia: Coupling assay counterscreen | coupling enzyme system counterscreen, AmpLite Red fluorescence | activity change, negative = inhibition, % at 58.2 µM, hits read low | hit rate 0.67% among 290,000; in the data active = activity change below about -30%
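First, compound is pin-transferred into glyceraldehyde-3-phosphate coupling-enzyme reagent at 57.5 uM final and held 10 min at RT. Next, substrate, coupling system and AmpLite Red are added. After 20 min RT, fluorescence (525/598 nm) is read.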
The depositor's hits bear a star; ? = inconclusive; nt = no result shown; [ ] = another dose, or the depositor's remark. Unless noted, calls come from the whole dose curve; as a rule, active = well fitted curve in the direction sought with a large enough effect; inconclusive = small, poorly fitted or top-dose-only effect, or another doubt; inactive = no such curve, though single readings can be large; an effect the other way counts as inactive or inconclusive. Unless noted, % is set by controls: 0 for no effect and ±100 for the full control effect.

SMILES	Tau fibril FP	G9a block	Tau ThT inhib	Tau fluor cs	Sfp inh	FBPA coupling cs
O=C(NCCc1ccccc1)C1CCCN1S(=O)(=O)c1cccc2nsnc12 (stereo not drawn)	nt	-1%	nt	nt	8%	nt
S=c1[nH]nc(COc2ccccc2)n1/N=C/c1cccc(Br)c1	nt	8.9µM*	nt	nt	?	-4
Cc1cccc(-n2c(=O)c3c(c4cc(C)ccc4n3C)n(C)c2=O)c1	-8%	-2%[59 µM]	2%	-7%	nt	nt
O=C(COc1ccccc1)Nc1sc2c(c1C(=O)Nc1ccccc1Cl)CCCCC2	-8%	?	-1%	-6%	nt	nt
CCOC(=O)c1c(-c2ccc(C)s2)csc1N	1%	?	9%	7%	11µM*	-41*
COC(=O)C1CCN(c2csc3ccc(C)cc3c2=O)CC1	9%	-6%[59 µM]	?	-15%	nt	nt
O=C(CN1CCCCCCC1)N/N=C/c1ccc(F)cc1F	0%	22µM*	1%	-4%	-2%	5
Cc1ccc(NC(=O)C(Cc2ccccc2)n2cccc2)c(C)c1 (stereo not drawn)	-16%	-8%[59 µM]	-12%	-12%	nt	nt
Cc1cc(C)cc(NC(=S)N2CCC(NC(=O)C3CC3)CC2)c1	nt	-9%	nt	nt	20%	1
COc1ccc(N2CCN(C(=O)c3ccccc3F)CC2)c([N+](=O)[O-])c1	7%	50µM*	nt	-10%	-1%	1
COc1cccc(CNC(=O)c2ccc(S(=O)(=O)N3CCOCC3)cc2)c1	nt	-36%	nt	nt	nt	nt
O=C(C1CCN(Cc2ccc(F)cc2)CC1)N(CCO)Cc1ccccc1	2%	?	7%	7%	-3%	0
O=C(O)C1CCC(=O)N1C(=O)OCc1ccccc1 (stereo not drawn)	-4%	71µM*	-8%	-11%	11%	5
COc1ccccc1CNC(=O)c1ccc(-c2nc(CN3CCc4ccccc43)c(C)o2)cc1	11%	?	?	-26%	nt	nt
Cc1ccc(C)c(S(=O)(=O)NCC(=O)OCC(=O)Nc2sccc2C(N)=O)c1	nt	-29%	nt	nt	nt	nt
Cc1ccc(NC(=O)CSc2nc3nc(C)c(Br)cc3[nH]2)cc1F	nt	19%	nt	nt	11%	1
CC1CCCCN1Cc1c(O)ccc2c(=O)c(-c3ccc(Cl)cc3)c(C(F)(F)F)oc12 (stereo not drawn)	1%	-27%[59 µM]	-3%	1%	nt	nt
C1=C(CCNc2ncnc3c2[nH]c2ccccc23)CCCC1	-5%	56µM*	?	16µM*[quencher]	56µM*	1
COc1ccccc1N(CC(=O)Nc1ccc2c(c1)OCO2)S(=O)(=O)c1ccccc1	3%	28µM*	-13%	-27%	-5%	-9
CCCCCOC(=O)c1[nH]c2c(c1C)C(=O)CC(c1ccco1)C2 (stereo not drawn)	4%	40µM*	-16%	-12%	?	-5
COc1ccc(C(=O)N2CCCC2)cc1	5%	?	-11%	-4%	0%	4
O=S(=O)(c1ccccc1)c1nnn2c1nc(NCc1ccccc1)c1sccc12	?	-8%[59 µM]	16%	0%	nt	nt
CCCNC(=O)CS(=O)(=O)c1ccccc1	nt	nt	nt	nt	5%	2
O=C(Nc1cccc(Cl)c1Cl)c1cc2nc(-c3ccc(Cl)cc3)cc(C(F)(F)F)n2n1	-4%	10%[59 µM]	-15%	-4%	nt	nt
Cc1cc(C(=O)NCc2ccccc2F)c2ccccc2n1	nt	1%	nt	nt	-3%	-2
SMILES	Tau fibril FP	G9a block	Tau ThT inhib	Tau fluor cs	Sfp inh	FBPA coupling cs
Cc1nc(SCc2ccccc2F)c2oc3ccccc3c2n1	-2%	58%[59 µM]	-14%	-13%	79µM*	0
CC(C)c1noc(-c2ccccc2OCC(=O)Nc2ccc([N+](=O)[O-])cc2)n1	-1%	?	6%	0%	nt	nt
O=C(Cc1ccccc1)Nc1ccc(N2CCOCC2)cc1	2%	-2%	-2%	1%	19%	1
Cc1ccc(N2C(=O)C3C(C2=O)C2C=CC3C23CC3)c([N+](=O)[O-])c1 (stereo not drawn)	1%	-30%	4%	-5%	14%	1
CCCCC1(C)OC(=O)C(=Cc2ccc(N(CC)CC)cc2)C(=O)O1 (stereo not drawn)	0%	71µM*	-17%	-2%	-7%	nt
CCOc1ccc(-c2nonc2NC(=O)c2oc3ccc(Cl)cc3c2C)cc1	?	9%[59 µM]	2%	-12%	nt	nt
CCOc1c(Cl)cc(CNCc2ccccn2)cc1OC	-3%	40µM*	1%	1%	3%	9
COc1ccccc1C1C2=C(CC(C)(C)CC2=O)Nc2nnnn21 (stereo not drawn)	9%	28µM*	-3%	-3%	6%	2
CC(C)N(C)CCOC(=O)/C=C/c1ccccc1	-4%	15%[59 µM]	3%	6%	8%	4
COc1ccccc1N1CCN(C(=O)c2sc3ncnc(N4CCN(c5ccccn5)CC4)c3c2C)CC1	nt	-23%	nt	nt	-3%	0
Cc1ccc(C2NC(=O)c3c(sc4c3CCN(C)C4)N2)o1 (stereo not drawn)	-14%	26%[59 µM]	?	-5%	?	-11
Cc1ccc(C(C)(O)CS(=O)(=O)Cc2ccccc2)cc1 (stereo not drawn)	nt	56µM*	nt	nt	1%	1
CCOc1ccccc1C(=O)Nc1cc2c(cc1N1CCCCC1)n(C)c(=O)n2C	1%	?	?	-13%	nt	nt
CCNC(=S)N=Nc1c(O)[nH]c2ccc([N+](=O)[O-])cc12	6%	-2%	?	-13%	-16%	-11
CCC(=O)OC1(C)C(=O)C2=COC(c3ccc(OC)cc3)=CC2=C(Br)C1=O (stereo not drawn)	-7%	15%[12.7 µM]	16µM*	-11%	-9%	2
Cc1ccc(NC(=O)COC(=O)C2CC2C)c(S(=O)(=O)N2CCCCC2)c1 (stereo not drawn)	1%	-6%	-4%	-15%	13%	0
Cc1cc(N/N=C/c2ccc(F)cc2)nc(NCc2ccccc2)n1	-17%	nt	-18%	?	16µM*	-8
Cc1cc(C)c(NC(=O)CSc2nnc(-c3ccncc3)n2Cc2ccco2)c(Cl)c1	-7%	50µM*	-14%	-5%	20µM*	2
COc1ccc(-c2cc3ccc(O)c(CN4CCN(C)CC4)c3oc2=O)cc1OC	3%	-2%[59 µM]	?	3%	nt	nt
